High-throughput results: PubChem, National Center for Advancing Translational Sciences (NCATS)
Compounds with a hit are over-represented: about 1.4% of the library has one in this group of screens.
p53 reactivator: restores transcriptional activity of mutant p53 | Potency, µM (doses to about 92.2 µM), actives largely listed as activators | actives 0.063% (n = 320,000) | H1299 p53-A138V BP100-luciferase reporter, luminescence, 24 h; further: nearly all actives have a fitted effect of over 45% in size
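H1299 (p53-null), stable ts p53-A138V + BP100-Luc; 1000 cells/well, Opti-MEM/10% FBS; cpd 4 pt, 1:5; 24 h, 37 deg C, 5% CO2; detection reagent 10 min RT; luminescence.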
ASM inhibitor: inhibitors of human secretory acid sphingomyelinase. P17405. Potency, µM (top dose mostly 57.5 µM), actives largely listed as inhibitors. placental ASM, HMU-PC fluorogenic substrate, 60 min. AID 504937. actives 0.006% (n = 340,000)
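Fluorogenic HMU-PC substrate (9 uM final) is turned over by placental ASM in 60 min at 37 C after a 10 min compound preincubation. Reaction ended by alkaline stop (pH 10), with fluorescence read at 386/447 nm.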
ALOX12 inh: ALOX12 (human) lipoxygenase inhibition. P18054. purified 12hLO, xylenol orange hydroperoxide absorbance. Potency, µM (titrated, usually from 108 µM), actives largely listed as inhibitors. actives 1.1% (n = 580,000). AID 1671190
Target sequence (P18054 whole entry, looked up): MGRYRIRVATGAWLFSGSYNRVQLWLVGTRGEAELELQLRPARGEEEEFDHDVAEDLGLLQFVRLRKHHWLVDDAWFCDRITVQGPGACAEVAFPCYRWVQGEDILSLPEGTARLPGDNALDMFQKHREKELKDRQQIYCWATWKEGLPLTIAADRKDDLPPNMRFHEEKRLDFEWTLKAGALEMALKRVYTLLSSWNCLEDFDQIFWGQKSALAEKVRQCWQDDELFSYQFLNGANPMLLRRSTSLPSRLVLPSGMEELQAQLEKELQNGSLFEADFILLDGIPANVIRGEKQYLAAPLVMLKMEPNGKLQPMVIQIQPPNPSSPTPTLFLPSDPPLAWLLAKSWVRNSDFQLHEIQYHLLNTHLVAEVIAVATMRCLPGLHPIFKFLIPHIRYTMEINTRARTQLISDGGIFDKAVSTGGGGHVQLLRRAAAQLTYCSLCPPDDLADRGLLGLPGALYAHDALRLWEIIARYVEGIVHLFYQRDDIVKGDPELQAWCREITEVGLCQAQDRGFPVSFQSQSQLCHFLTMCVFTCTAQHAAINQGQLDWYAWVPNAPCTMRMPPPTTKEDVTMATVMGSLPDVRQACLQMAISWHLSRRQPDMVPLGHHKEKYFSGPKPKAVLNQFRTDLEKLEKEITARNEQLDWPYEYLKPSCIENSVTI
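Purified human 12hLO (150 nM final) in 25 mM Hepes, 0.01% Triton X-100, pH 7.0 was preincubated 15 min at room temperature with compound. Then 40 uM arachidonic acid was added, 30 min. Hydroperoxide was read by Fe-XO absorbance ratio 573/405 nm.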
PINK1 expr mod: modulators of PINK1 expression; PINK1 immunofluorescence, high-content cytometry, 24 h; Potency, µM (titrated, usually from 76.6 µM), actives largely listed as activators; actives 0.2% (n = 410,000); active means well fitted activation curve with a large enough effect; inconclusive means small, poorly fitted or top-dose-only effect; cell line not stated here; further: nearly all actives have a fitted effect of over 65% in size
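Stable cell line, 250 cells/well, 12 h attachment; compounds pinned at 5 concentrations, 24 h; CCCP control. Fixed with nuclear dye, primary antibodies 12 h at 10 degrees C, secondary plus cell stain; laser-scanning cytometer read.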
CCT chaperon mod: cytosolic chaperonin activity modulation; purified chaperonin ATPase assay, HTRF ADP detection, 30 min; actives 0.3% (n = 360,000); activity change, % (test concentration not listed), hits read low; in the data active means activity change below about -30%
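Nucleotide hydrolysis assay: TRiC at 20–40 nM final (set by batch activity) with 10 uM ATP, 30 min at 37 °C, in presence of 76 uM compound. Detection by competitive ADP HTRF, 30 min ambient.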
Mm-Cpn inhibitor: blocks the Methanococcus maripaludis chaperonin Mm-Cpn. purified Mm-Cpn ATPase, ADP Transcreener TR-FRET. Potency, µM (highest dose often 76.9 µM), usual class: inhibitors. actives 0.031% (n = 330,000). AID 504842; further: nearly all actives have a fitted effect of over 80% in size
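Measured: ADP formation by purified Mm-CPN. Conditions: 25 nM protein, 10 uM ATP, Tris pH 7.4 with Mg2+, K+ and DTT, 37°C for 30 min. Detection: Transcreener HTRF after 30 min at room temperature.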
A number is an active result; [ ] = another dose, or the depositor's remark. Unless noted, the call rests on the fitted dose curve; in most records, active means well fitted curve in the direction sought with a large enough effect; inconclusive means small, poorly fitted or top-dose-only effect, or another doubt; inactive means no such curve, though single readings can be large; an effect the other way counts as inactive or inconclusive.

For CCOC(=O)C1CCCN(C(=O)c2ccccc2NC(=O)C2=C(C)OCCS2)C1 (configuration not stated) the results were p53 reactivator inactive, ASM inhibitor inactive, ALOX12 inh inactive, PINK1 expr mod inactive, CCT chaperon mod inactive and Mm-Cpn inhibitor inactive.
CN(C)CC1CCC/C(=C/c2ccc(Cl)cc2)C1=O (configuration not stated) was read as ASM inhibitor inactive, ALOX12 inh 35µM, PINK1 expr mod inactive and CCT chaperon mod inactive.
Screening Cn1c(=O)[nH]c(=O)c2c1nc(SCCc1ccccc1)n2CCc1ccccc1 returned ALOX12 inh inactive.
O=S(=O)(c1ccc(F)cc1)N1CCN(c2ccc(NCc3ccccc3)nn2)CC1 was read as ALOX12 inh inactive.
For Cn1nnnc1SCc1nc2scc(-c3ccc(Cl)cc3)c2c(=O)[nH]1 the results were p53 reactivator inactive, ASM inhibitor inactive, ALOX12 inh inconclusive, PINK1 expr mod 39.8µM, CCT chaperon mod inactive and Mm-Cpn inhibitor inactive.
`COc1ccc(-c2cc(C[C@H]3CNCC[C@H]3CC(=O)N3CCN(c4ccccc4OC)CC3)no2)cc1` gave ALOX12 inh 28µM.
For CCN(CC)c1ccc(-c2nn3c(-c4ccccc4C)nnc3s2)cc1 the results were ALOX12 inh inactive.
COc1ccc(CC(=O)Nc2c(C(=O)N3CCN(c4ncccn4)CC3)oc3ccccc23)cc1 was read as p53 reactivator inactive, ASM inhibitor inactive, ALOX12 inh inactive, PINK1 expr mod inactive, CCT chaperon mod -68.4 and Mm-Cpn inhibitor inactive.
For CCCn1nc([N+](=O)[O-])c(C(C#N)c2nc3ccccc3o2)c(Cl)c1=O (configuration not stated) the results were p53 reactivator inactive, ASM inhibitor inactive, ALOX12 inh 40µM, PINK1 expr mod inconclusive, CCT chaperon mod inactive and Mm-Cpn inhibitor inactive.
For Clc1cccc(-c2nn3c(-c4ccc5ccccc5n4)nnc3s2)c1 the results were ALOX12 inh 35µM.
Cc1ccc(Sc2c(C#N)c(-c3ccccc3)nn2C)cc1 was read as p53 reactivator inactive, ASM inhibitor inactive, ALOX12 inh inactive, PINK1 expr mod 10µM, CCT chaperon mod inactive and Mm-Cpn inhibitor inactive.
For COc1ccc(S(=O)(=O)N2CCN(CC(=O)Nc3c(C)n[nH]c3C)CC2)cc1OC the results were p53 reactivator inactive, ASM inhibitor inactive, ALOX12 inh 0.562µM, PINK1 expr mod inactive, CCT chaperon mod inactive and Mm-Cpn inhibitor inactive.
`Cc1ccc(C)c(NC(=S)Nc2ncccc2C)c1` gave p53 reactivator inactive, ASM inhibitor inactive, ALOX12 inh 28µM, PINK1 expr mod inactive, CCT chaperon mod inactive and Mm-Cpn inhibitor inactive.
O=C(CC1C=CCC1)Nc1cccc(OC2CCCC2)c1 (configuration not stated) was read as ALOX12 inh inactive.
For O=C(CCN1C(=O)/C(=C\C=C\c2ccccc2)SC1=S)Nc1ccc(C(=O)O)cc1 the results were p53 reactivator inactive, ASM inhibitor inactive, ALOX12 inh 32µM, PINK1 expr mod inactive, CCT chaperon mod inactive and Mm-Cpn inhibitor inactive.
For COc1ccc(-c2cc([C@H]3[C@@H]4C=CCC[C@@]4(C)C(=O)N3Cc3ccccc3)ccc2F)cc1OC the results were p53 reactivator inactive, ASM inhibitor inactive, ALOX12 inh 11µM, PINK1 expr mod inactive, CCT chaperon mod inactive and Mm-Cpn inhibitor inactive.
For CCC(C)c1ccc(O)c(NC(=O)c2cccnc2)c1 (configuration not stated) the results were p53 reactivator inactive, ASM inhibitor inactive, ALOX12 inh inactive, PINK1 expr mod inactive, CCT chaperon mod inactive and Mm-Cpn inhibitor inactive.
For CN(C)c1ccc(C(=O)OCc2ccccc2)cc1 the results were p53 reactivator inconclusive, ASM inhibitor inactive, ALOX12 inh inactive, PINK1 expr mod inactive, CCT chaperon mod inactive and Mm-Cpn inhibitor inactive.
For Cc1nn(C)cc1/C=C/C(=O)c1ccccc1 the results were p53 reactivator inconclusive, ASM inhibitor inactive, ALOX12 inh inactive, PINK1 expr mod inconclusive, CCT chaperon mod inactive and Mm-Cpn inhibitor inactive.
`COc1cccc(NC(=O)COc2ccc3c(=O)c(Oc4ccc(F)cc4)coc3c2)c1` gave ALOX12 inh inactive.
Screening S=c1nccc(-c2ccccc2)[nH]1 returned ALOX12 inh 13µM.
For CC(NC(=O)CSc1nc2c(c(C(F)(F)F)n1)CCc1ccccc1-2)c1ccccc1 (configuration not stated) the results were p53 reactivator inactive, ASM inhibitor inactive, ALOX12 inh inactive, PINK1 expr mod inactive, CCT chaperon mod inactive and Mm-Cpn inhibitor inactive.
`Cc1nc2c(C(=O)NCCC3=CCCCC3)c[nH]n2c(=O)c1Cl` gave p53 reactivator inconclusive, ASM inhibitor inactive, ALOX12 inh inconclusive, PINK1 expr mod inactive, CCT chaperon mod -39 and Mm-Cpn inhibitor inactive.
